Laboratory results reported in PubChem BioAssay (NCATS).
Where “and” joins values, the source holds several entries; their conditions need not be identical. Identical values can stand only once. Results filed as inconclusive are left out. Calls of active or inactive are those of the source. Unless noted, calls follow the shape of the dose curve; as a rule, active = well fitted curve in the direction sought with a large enough effect; inconclusive = small, poorly fitted or top-dose-only effect, or another doubt; inactive = no such curve, though single readings can be large; an effect the other way counts as inactive or inconclusive.

Tests used:
[1] = Cell Viability - SK-N-SH (AID 435; calls by dose curve;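 also: potency is read from the fitted curve at half-maximal effect; compound exposure lasted 40 h at 37 °C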); conditions: SK-N-SH neuroblastoma cell viability qHTS
Summary of the method: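 Human neuroblastoma line, 40 h exposure at 37 °C, ATP quantified via luciferase luminescence; DMSO and 100 uM tamoxifen define 0 and 100% inhibition for AC50 fitting.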

[2] = Cell Viability - Renal Proximal Tubule (AID 545); conditions: renal proximal tubule cells viability; series mostly up to 91.7 µM; also: nearly all actives have a fitted effect of over 40% in size
Summary of the method: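 In this qHTS format, normal rat kidney-derived proximal tubule cells in complete culture medium receive compound titrations, then sit 40 hours at 37 °C before luciferase-based ATP quantitation; potency is reported as AC50 from concentration-response curves.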

[3] = Cellular Toxicity (caspase-3) HepG2 (AID 654); conditions: HepG2 caspase-3 activation, luminescence, 0% = DMSO only, 100% = tamoxifen; series mostly up to 92.2 µM;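 also: cells exposed to compound for 16 hours before reading; 0% = DMSO alone and 100% = caspase signal from 100 µM tamoxifen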
Summary of the method: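 Caspase 3/7 activation in HepG2 is measured as rising luminescence after a 16 hr treatment at 37 °C. Values are scaled between DMSO basal and 100 uM tamoxifen, and AC50 is fitted with the Hill equation.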

[4] = Cellular Toxicity (caspase-3) SK-N-SH (AID 661); conditions: SK-N-SH caspase-3 activation, qHTS; series mostly up to 91.7 µM;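 also: cells exposed to compound for 16 hours; 0% = DMSO basal and 100% = 10 µM staurosporine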
Summary of the method: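 Cells were seeded and incubated 5 hr at 37 °C, dosed with compound over a concentration range for 16 hr, then given Caspase-Glo 3/7 reagent for 1 hr at room temperature before luminescence reading.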

[5] = target: Cytochrome P450 3A4 (Homo sapiens) (UniProt P08684); assay: qHTS Assay for Inhibitors and Substrates of Cytochrome P450 3A4 (AID 884); conditions: recombinant CYP3A4, Luciferin-PPXE luminescence; series mostly up to 57.1 µM; also: nearly all actives have a fitted effect of over 50% in size; also: potency is read from the fitted curve at half-maximal effect
Summary of the method: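 Luminescent readout of luciferin produced by CYP3A4 (20 nM) dealkylation of Luciferin-PPXE, 25 uM (its KM). NADPH-driven reaction ran 60 min at RT after 10 min compound preincubation; data scaled to 57 uM ketoconazole as 100% inhibition.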

[6] = Cell Viability - LYMP2-004 (AID 966); conditions: LYMP2-004 lymphoblastoid cell viability, qHTS; series mostly up to 92.2 µM;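 also: cells exposed to compound for 24 h; plate controls were DMSO only for no effect and tetraoctylammonium bromide control for full effect; nearly all actives have a fitted effect of over 65% in size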
Summary of the method: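 qHTS cytotoxicity: human lymphoblastoid line, 24 hr compound treatment, 37 C, complete medium. Viability read as cellular ATP via luciferase luminescence; tetraoctylammonium bromide served as positive control.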

[7] = Cell Viability - LYMP2-015 (AID 971); conditions: LYMP2-015 lymphoblastoid cell viability; series mostly up to 92.2 µM;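 also: cells exposed to compound for 24 h; 0% = DMSO only and full effect = 92 µM tetraoctylammonium bromide; nearly all actives have a fitted effect of over 55% in size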
Summary of the method: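 Cells are seeded at 2500 per well and incubated 5 hr at 37 C. Compounds are added across a concentration series for 24 hr at 37 C. CellTiter-Glo is added, and luminescence is read after 30 min at room temperature.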

[8] = Cell Viability - LYMP2-010 (AID 981); conditions: LYMP2-010 lymphoblastoid cell viability, qHTS; series mostly up to 92.2 µM;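 also: cells exposed to compound for 24 hours at 37 °C; % is scaled to controls: 0 for no effect and ±100 for the full control effect; nearly all actives have a fitted effect of over 55% in size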
Summary of the method: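 Steps: seed 2500 LYMP2-010 cells per well; incubate 5 hr at 37 C; add compound; incubate 24 hr at 37 C; add CellTiter-Glo, wait 30 min at room temperature; read luminescence. Concentration-response fitted to Hill equation for AC50.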

[9] = Cell Viability - LYMP2-012 (AID 982); conditions: LYMP2-012 lymphoblastoid cell viability qHTS; series mostly up to 92.2 µM;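 also: cellular ATP by luciferase luminescence where a drop means cytotoxicity; cells exposed to compound for one day before reading; 0% = DMSO only and full loss = 92 µM tetraoctylammonium bromide; nearly all actives have a fitted effect of over 55% in size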
[10] = Cell Viability - LYMP2-018 (AID 985); conditions: LYMP2-018 lymphoblastoid cells, viability (qHTS); series mostly up to 92.2 µM;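 also: compound exposure lasted 24 hr at 37 °C; plate controls were DMSO only for no effect and tetraoctylammonium bromide at 92 µM for full effect; nearly all actives have a fitted effect of over 50% in size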
Summary of the method: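 Seed 2500 lymphoblastoid cells per well, incubate 5 hr at 37 C, add compound and incubate 24 hr at 37 C, add CellTiter-Glo, wait 30 min at room temperature, then read luminescence.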

[11] = Cell Viability - LYMP2-020 (AID 986); conditions: series mostly up to 92.2 µM;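 also: cells exposed to compound for 24 h at 37 °C; plate controls were DMSO only for no effect and tetraoctylammonium bromide at 92 µM for full effect; nearly all actives have a fitted effect of over 55% in size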
Summary of the method: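 Seed 2500 cells per well and incubate 5 hr at 37 C. Add compounds at a concentration series and incubate 24 hr at 37 C. Add CellTiter-Glo, wait 30 min at RT, read luminescence, and fit a Hill curve for AC50.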

[12] = qHTS assay for small molecule agonists of retinoid X receptor alpha signaling (AID 588544; calls by dose curve;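 as to activation: 0% = DMSO basal wells and 100% = reference agonist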); conditions: HEK293T RXRa-UAS-bla, beta-lactamase reporter, 18 h; 530 nm emission
[13] = target: Retinoic acid receptor RXR-alpha (Homo sapiens) (UniProt P19793); assay: as above; conditions: HEK293T RXRa-UAS-bla, beta-lactamase reporter, 18 h; series mostly up to 76.7 µM
[14] = target: Thyroid hormone receptor beta (Homo sapiens) (UniProt P10828); assay: qHTS assay for small molecule agonists of thyroid hormone receptor beta signaling (AID 588545; calls by dose curve;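 also: 0% = DMSO only and 100% = 10 nM T3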); conditions: TR-UAS-bla GripTite HEK 293, beta-lactamase ratio, agonist mode, 18 h; series mostly up to 76.7 µM
Summary of the method: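 Efficacy and EC50 values derive from Hill fits of qHTS titration data, normalized to 10 nM T3 and DMSO-only wells. HEK 293 reporter cells were stimulated for 18 hrs at 37 C, with beta-lactamase activity measured by CCF4 fluorescence.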

[15] = qHTS assay for small molecule antagonists of retinoid X receptor alpha signaling (AID 588546; active = well fitted inhibition curve with a large enough effect in the signal ratio, with a control signal flat, not every such curve was filed as active; the % refers to the signal ratio;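 also: cells stimulated with 9-cis-retinoic acid as agonist; % is scaled to controls: 0 for no effect and ±100 for the full control effect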); conditions: HEK293T RXRa-UAS-bla, beta-lactamase ratio, antagonist mode; measured here: W530 green channel, cytotoxicity proxy
Summary of the method: (§1)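 Beta-lactamase reporter inhibition, read as CCF4 fluorescence ratio (ex 405, em 460/530 nm) after 2 h at RT. HEK293T UAS-bla cells, 2500/well, were stimulated with 9-cis-RA at 500 or 100 nM final alongside test compound for 18 h at 37 C.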

[16] = target: Retinoic acid receptor RXR-alpha (Homo sapiens) (UniProt P19793); assay: as above; conditions: HEK293T RXRa-UAS-bla, beta-lactamase ratio, antagonist mode
Summary of the method: as §1

[17] = target: Voltage-gated inwardly rectifying potassium channel KCNH2 (Homo sapiens) (UniProt Q12809); assay: qHTS Assay for Small Molecule Inhibitors of the Human hERG Channel Activity (AID 588834); conditions: U2OS BacMam hERG, FluxOR thallium flux fluorescence; series mostly up to 92.2 µM;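 also: lower thallium flux fluorescence means stronger hERG block; nearly all actives have a fitted effect of over 50% in size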; also: potency is read from the fitted curve at half-maximal effect
Summary of the method: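 Homogeneous FluxOR thallium flux assay using hERG-expressing U2OS cells (BacMam). Compound treatment about 10 minutes preceded stimulation; reduced fluorescence taken as channel block.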

[18] = qHTS assay for environmental chemicals that activate the Aryl hydrocarbon Receptor (AhR) signaling pathway (AID 651777); conditions: 1A2-DRE human hepatoma cells, luciferase, 24 h; activation: stronger effect = higher value; also: nearly all actives have a fitted effect of over 15% in size; also: potency is read from the fitted curve at half-maximal effect; as to activation: % of control where 0% means no effect
Summary of the method: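 Following a 24 hr incubation with test chemicals at 37 C and 5% CO2, 1A2-DRE human hepatoma cells received One-Glo reagent; after 30 min at room temperature, luciferase output reflected CYP1A2 induction via AhR.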

[19] = qHTS assay for cell viability of the p53RE-bla HCT-116 cell line (AID 743292); conditions: p53RE-bla HCT-116 viability, ATP luminescence, 16 h; series mostly up to 95 µM
Summary of the method: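 After plating at 4,000 cells per well and a 5 h rest at 37 C, HCT-116 cells carrying p53RE-bla received test chemicals in DMSO. Sixteen hours later at 37 C, CellTiter-Glo was added and luminescence recorded following 30 min at room temperature.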

[20] = target: Nuclear receptor ROR-gamma (Homo sapiens) (UniProt P51449); assay: qHTS assay for small molecule antagonists of the retinoid-related orphan receptor gamma (ROR-gamma) signaling pathway (AID 651802); conditions: ROR-gamma antagonist cell reporter assay; series mostly up to 92.2 µM; also: nearly all actives have a fitted effect of over 60% in size; also: potency is read from the fitted curve at half-maximal effect
Summary of the method: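 Steps: cells dispensed; compound or DMSO transferred by pin tool; doxycycline added to induce the ROR response element-driven luciferase; plates held 16hr at 37C; ONE-Glo added and luminescence measured.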

Sequence of Retinoic acid receptor RXR-alpha (Homo sapiens) (P19793 whole entry, looked up): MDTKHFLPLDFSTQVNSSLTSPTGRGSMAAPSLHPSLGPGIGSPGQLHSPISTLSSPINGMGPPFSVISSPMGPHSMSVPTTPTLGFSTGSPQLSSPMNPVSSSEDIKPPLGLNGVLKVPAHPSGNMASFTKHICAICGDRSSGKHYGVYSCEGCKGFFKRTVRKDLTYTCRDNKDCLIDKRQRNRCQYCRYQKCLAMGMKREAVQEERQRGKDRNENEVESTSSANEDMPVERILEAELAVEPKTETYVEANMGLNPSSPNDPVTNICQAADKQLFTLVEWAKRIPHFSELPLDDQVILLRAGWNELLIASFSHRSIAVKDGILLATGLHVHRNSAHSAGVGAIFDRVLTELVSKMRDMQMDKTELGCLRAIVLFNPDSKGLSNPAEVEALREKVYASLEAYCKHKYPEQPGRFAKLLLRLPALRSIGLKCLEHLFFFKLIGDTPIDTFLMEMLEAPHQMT
Sequence of Nuclear receptor ROR-gamma (Homo sapiens) (P51449 whole entry, looked up): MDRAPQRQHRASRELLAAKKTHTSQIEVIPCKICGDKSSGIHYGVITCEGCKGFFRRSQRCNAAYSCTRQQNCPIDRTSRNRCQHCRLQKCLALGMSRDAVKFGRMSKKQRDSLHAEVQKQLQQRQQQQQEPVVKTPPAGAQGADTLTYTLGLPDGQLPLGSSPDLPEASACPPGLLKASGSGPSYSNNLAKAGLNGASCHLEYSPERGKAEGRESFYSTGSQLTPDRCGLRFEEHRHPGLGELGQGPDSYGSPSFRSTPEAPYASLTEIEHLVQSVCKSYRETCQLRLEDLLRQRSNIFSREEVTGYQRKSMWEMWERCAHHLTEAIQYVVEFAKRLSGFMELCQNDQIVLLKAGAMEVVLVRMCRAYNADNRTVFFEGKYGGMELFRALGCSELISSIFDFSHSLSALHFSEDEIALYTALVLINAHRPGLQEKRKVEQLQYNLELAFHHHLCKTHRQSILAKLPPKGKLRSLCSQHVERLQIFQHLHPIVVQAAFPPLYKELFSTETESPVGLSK
Sequence of Voltage-gated inwardly rectifying potassium channel KCNH2 (Homo sapiens) (Q12809 whole entry, looked up): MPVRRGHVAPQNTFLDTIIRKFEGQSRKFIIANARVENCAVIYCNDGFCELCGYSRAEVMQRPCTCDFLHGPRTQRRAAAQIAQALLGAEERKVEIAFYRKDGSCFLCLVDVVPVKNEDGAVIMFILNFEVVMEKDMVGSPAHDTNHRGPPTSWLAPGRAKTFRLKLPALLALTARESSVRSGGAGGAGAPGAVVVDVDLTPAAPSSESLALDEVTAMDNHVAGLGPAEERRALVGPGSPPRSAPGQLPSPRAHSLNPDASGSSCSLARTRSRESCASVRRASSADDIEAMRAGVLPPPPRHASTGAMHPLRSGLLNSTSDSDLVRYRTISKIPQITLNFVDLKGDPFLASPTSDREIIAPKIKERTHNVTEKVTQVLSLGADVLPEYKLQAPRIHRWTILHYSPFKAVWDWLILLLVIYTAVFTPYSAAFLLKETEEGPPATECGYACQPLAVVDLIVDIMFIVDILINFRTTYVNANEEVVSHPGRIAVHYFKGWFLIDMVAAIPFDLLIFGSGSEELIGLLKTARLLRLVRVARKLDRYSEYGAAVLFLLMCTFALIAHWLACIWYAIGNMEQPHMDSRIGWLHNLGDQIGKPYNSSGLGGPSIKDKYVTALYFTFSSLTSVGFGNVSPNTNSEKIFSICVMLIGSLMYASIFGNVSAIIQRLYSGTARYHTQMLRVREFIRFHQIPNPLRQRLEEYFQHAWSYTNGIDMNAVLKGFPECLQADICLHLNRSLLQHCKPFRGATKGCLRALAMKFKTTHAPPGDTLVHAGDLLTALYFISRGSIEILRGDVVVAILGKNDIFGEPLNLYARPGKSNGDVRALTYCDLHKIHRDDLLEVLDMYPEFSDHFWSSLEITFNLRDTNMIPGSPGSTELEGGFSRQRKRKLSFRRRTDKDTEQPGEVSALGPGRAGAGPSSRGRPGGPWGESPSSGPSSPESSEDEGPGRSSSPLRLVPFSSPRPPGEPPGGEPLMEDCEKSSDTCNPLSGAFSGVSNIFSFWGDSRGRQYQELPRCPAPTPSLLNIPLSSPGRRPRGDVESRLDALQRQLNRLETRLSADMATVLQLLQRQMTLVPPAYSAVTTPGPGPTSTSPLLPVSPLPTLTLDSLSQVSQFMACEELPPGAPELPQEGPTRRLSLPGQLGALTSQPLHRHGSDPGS
Sequence of Thyroid hormone receptor beta (Homo sapiens) (P10828 whole entry, looked up): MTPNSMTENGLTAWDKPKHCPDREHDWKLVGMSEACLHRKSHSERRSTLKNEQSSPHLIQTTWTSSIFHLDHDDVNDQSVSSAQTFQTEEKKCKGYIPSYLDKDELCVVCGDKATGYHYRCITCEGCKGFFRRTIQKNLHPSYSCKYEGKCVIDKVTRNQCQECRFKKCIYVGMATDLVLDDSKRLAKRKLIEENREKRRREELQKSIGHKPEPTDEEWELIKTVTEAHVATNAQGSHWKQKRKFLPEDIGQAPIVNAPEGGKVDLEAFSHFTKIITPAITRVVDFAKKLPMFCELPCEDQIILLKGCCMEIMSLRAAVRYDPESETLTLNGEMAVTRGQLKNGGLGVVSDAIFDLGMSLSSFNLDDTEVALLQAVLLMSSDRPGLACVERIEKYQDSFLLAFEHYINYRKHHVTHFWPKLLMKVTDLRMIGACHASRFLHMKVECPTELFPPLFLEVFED
Sequence of Cytochrome P450 3A4 (Homo sapiens) (P08684 whole entry, looked up): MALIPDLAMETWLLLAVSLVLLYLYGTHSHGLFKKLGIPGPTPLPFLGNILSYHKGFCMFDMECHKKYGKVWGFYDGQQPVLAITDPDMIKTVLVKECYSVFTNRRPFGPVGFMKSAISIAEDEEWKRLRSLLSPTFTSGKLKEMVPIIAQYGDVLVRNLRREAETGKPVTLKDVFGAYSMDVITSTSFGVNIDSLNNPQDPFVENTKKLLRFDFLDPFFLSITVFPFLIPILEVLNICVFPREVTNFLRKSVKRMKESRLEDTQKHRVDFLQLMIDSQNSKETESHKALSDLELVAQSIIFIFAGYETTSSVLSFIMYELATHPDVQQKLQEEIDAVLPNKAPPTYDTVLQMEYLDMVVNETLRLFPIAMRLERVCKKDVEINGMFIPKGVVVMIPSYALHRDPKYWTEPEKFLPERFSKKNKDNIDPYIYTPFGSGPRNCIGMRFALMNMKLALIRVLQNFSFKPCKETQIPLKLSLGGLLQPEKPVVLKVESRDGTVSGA

CCCC[N+](=O)[O-]
inactive: Potency [1] > 92 µM | outcome [2] | outcome [3] | Potency [4] | Potency [5] | Potency [6] | Potency [7] | Potency [8] | Potency [9] | Potency [10] | Potency [11] | outcome [13] | Potency [14] | max response [16] -6.25% | Potency [17] | activation [18] 0.218% | Potency [19]
-5.28%: max response [12]
-4.37%: max response [15]

COP(=S)(OC)SCn1nnc2ccccc2c1=O
active: Potency [5] 7.94 µM
inactive: outcome [2] | outcome [3] | Potency [4] | Potency [7] | Potency [8] | Potency [9] | Potency [10] | Potency [11] | Potency [14] | Potency [17] | activation [18] 2.58% and 5.04% | Potency [20] | Potency [19]

Cc1cc(N=Nc2ccccc2C)ccc1N
inactive: Potency [1] > 92 µM | outcome [3] | Potency [6] | Potency [7] | Potency [8] | Potency [9] | Potency [10] | Potency [11] | Potency [14] | max response [16] -17.1% | Potency [17] | Potency [20] | Potency [19]
-7.48%: max response [15]
active: Potency [5] 5.01 µM | Potency [18] 44.7 µM

Cc1cc(C)cc(OP(=O)(Oc2cc(C)cc(C)c2)Oc2cc(C)cc(C)c2)c1
17.8%: max response [15]
active: Potency [5] 2.51 µM | Potency [20] 26.6 µM
-11.1%: max response [12]
inactive: Potency [1] > 92 µM | outcome [2] | outcome [3] | Potency [4] | Potency [6] | Potency [7] | Potency [8] | Potency [9] | Potency [10] | Potency [11] | outcome [13] | Potency [14] | max response [16] 28.5% | activation [18] 12.8% | Potency [19]

Clc1cccc(Cl)c1
5.35%: max response [12]
-14.2%: max response [15]
inactive: Potency [1] > 92 µM | outcome [2] | outcome [3] | Potency [4] | Potency [5] | Potency [6] | Potency [7] | Potency [8] | Potency [9] | Potency [10] | Potency [11] | outcome [13] | Potency [14] | max response [16] 24.2% | Potency [17] | activation [18] -1.27% | Potency [20] | Potency [19]

Oc1c(Cl)c(Cl)cc(Cl)c1Cl
inactive: Potency [4] | Potency [5] | Potency [6] | Potency [7] | Potency [8] | Potency [9] | Potency [10] | Potency [11] | outcome [13] | max response [16] -10.3% | Potency [17] | activation [18] 0.522% | Potency [19]
-8.85%: max response [15]
19.2%: max response [12]
active: Potency [20] 21.1 µM

Nc1ccc(Cc2ccc(N)c(Cl)c2)cc1Cl
-5.52%: max response [15]
inactive: Potency [1] > 92 µM | outcome [3] | Potency [4] | Potency [6] | Potency [7] | Potency [8] | Potency [9] | Potency [10] | Potency [11] | max response [16] -29.3% | activation [18] 3.75% | Potency [19]
active: Potency [5] 5.01 µM

Brc1ccc(Oc2ccc(Br)cc2Br)c(Br)c1
inactive: Potency [1] > 92 µM | outcome [2] | outcome [3] | Potency [4] | Potency [5] | Potency [6] | Potency [7] | Potency [8] | Potency [9] | Potency [10] | Potency [11] | Potency [14] | activation [18] 7.07% | Potency [20]

Cc1ccc(OP(=O)(Oc2ccc(C)cc2)Oc2ccc(C)cc2)cc1
-10.5% and -16.2%: max response [15]
inactive: Potency [1] > 92 µM | outcome [2] | outcome [3] | Potency [4] | Potency [6] | Potency [7] | Potency [8] | Potency [9] | Potency [10] | Potency [11] | outcome [13] | Potency [14] | max response [16] -1.31% and -25.6% | activation [18] 5.07% and 5.6% | Potency [19]
-17.7%: max response [12]
active: Potency [5] 7.94 µM | Potency [17] 20 µM
